Experimental data taken from paper PMC4336329 (PLoS ONE, 2015).
Screen size: about 310,000 compounds; about 14,000 (4.5%) showed an effect of 50% or more. Effects have a minus sign here. The full list was thinned out, with strong results kept by preference.

These compounds were tested against human ether-à-go-go-related gene (hERG) potassium channel (human, UniProt Q12809) (assay: primary screen, population patch clamp on CHO cells stably expressing hERG; higher = less effect of the substance).
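Also: peak tail current of the secondary pulse compared with the same well before compound.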

Sequence of human ether-à-go-go-related gene (hERG) potassium channel (Q12809 whole entry, looked up): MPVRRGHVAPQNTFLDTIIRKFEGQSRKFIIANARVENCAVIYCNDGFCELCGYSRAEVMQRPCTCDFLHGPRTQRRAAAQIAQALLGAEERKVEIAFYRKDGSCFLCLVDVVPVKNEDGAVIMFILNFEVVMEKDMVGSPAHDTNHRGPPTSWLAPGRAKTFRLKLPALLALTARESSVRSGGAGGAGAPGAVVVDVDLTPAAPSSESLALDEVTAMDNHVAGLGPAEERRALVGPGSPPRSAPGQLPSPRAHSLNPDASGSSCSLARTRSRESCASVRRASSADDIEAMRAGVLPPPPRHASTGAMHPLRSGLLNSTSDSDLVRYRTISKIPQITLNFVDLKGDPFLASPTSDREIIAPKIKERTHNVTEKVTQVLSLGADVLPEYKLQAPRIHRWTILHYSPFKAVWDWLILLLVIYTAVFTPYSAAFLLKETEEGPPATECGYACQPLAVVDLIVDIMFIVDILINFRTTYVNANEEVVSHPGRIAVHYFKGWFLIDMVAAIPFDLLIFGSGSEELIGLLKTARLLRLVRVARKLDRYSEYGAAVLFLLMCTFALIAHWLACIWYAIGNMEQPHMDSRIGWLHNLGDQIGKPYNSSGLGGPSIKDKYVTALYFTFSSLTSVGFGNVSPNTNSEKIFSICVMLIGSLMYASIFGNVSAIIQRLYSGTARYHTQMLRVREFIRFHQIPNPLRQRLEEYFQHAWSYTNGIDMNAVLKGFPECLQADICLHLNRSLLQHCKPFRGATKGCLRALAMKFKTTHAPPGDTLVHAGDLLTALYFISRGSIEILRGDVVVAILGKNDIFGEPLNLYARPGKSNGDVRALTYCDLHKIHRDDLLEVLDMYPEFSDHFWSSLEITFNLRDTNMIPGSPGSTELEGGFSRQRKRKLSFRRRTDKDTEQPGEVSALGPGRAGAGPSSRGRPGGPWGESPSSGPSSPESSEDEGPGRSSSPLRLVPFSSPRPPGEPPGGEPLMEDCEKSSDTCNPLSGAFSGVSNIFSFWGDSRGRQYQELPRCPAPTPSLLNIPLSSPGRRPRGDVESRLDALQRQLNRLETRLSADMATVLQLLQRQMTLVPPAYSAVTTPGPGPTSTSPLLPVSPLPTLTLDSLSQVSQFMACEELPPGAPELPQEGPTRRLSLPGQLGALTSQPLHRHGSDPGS

SMILES | hERG current change (%, negative = inhibition) at 10uM [%]
O=C(c1ccco1)N1CCN(Cc2cc(=O)c(OCc3ccccc3Cl)co2)CC1 | -56.2
CN1CCN(C(CNC(=O)C(=O)Nc2ccc3c(c2)OCO3)c2ccc(F)cc2)CC1 (stereo not drawn) | -44.3
CN(C)CCCNc1ncnc2scc(-c3ccccc3)c12.O=C(O)C(=O)O | -27.9
Fc1ccc(OCCOCCN2CCCC2)cc1 | -12.6
C=Cn1c(C(=O)O)ccc1-c1ccc(CC)cc1 | -5.29
CC(C)(OC(=O)c1ccc(F)cc1)c1cc2ccccc2c(=O)o1 | 3.1
Cn1c(NNC(=O)c2cccc3ccccc23)cc(=O)n(C)c1=O | 6.73
CCOc1ccccc1CN1CCCC(CNC(=O)Cc2ccc(OC)cc2)C1 (stereo not drawn) | -22.1
CCCN1CCC(NCc2cn(C)nc2-c2ccc(Oc3ccccc3)cc2)CC1 | -66.1
CC(C)CCNC(=O)CCc1nnc2n(CCCOC(C)C)c(=O)c3ccccc3n12 | -26.7
CCN(CC)c1ccc(CNc2nc3ccccc3n2C)cc1 | -49.7
COc1ccc(S(=O)(=O)N2CCN(C(=O)NC3CCCCC3)CC2)cc1OC | -17.7
Cc1c(Cl)cccc1NC(=O)Nc1ccccc1C(N)=O | 19
Cc1cc(S(=O)(=O)N2CCc3ccccc3C2)ccc1F | 7.2
COc1ccc(C2=NOC(C(=O)Nc3ccc4c(c3)OCCO4)C2)c(OC)c1 (stereo not drawn) | 3.96
O=C(Nc1ccccc1Cl)Oc1ccc(Cl)cc1Cl | 12.8
CC(C)Cn1c(=O)c2ccccc2n2c(CCC(=O)NC3CCN(Cc4ccccc4)CC3)nnc12 | -39.4
CC(=O)c1ccc(N2CCN(S(=O)(=O)c3csc(C(N)=O)c3)CC2)cc1 | -26.1
CCN(CC(=O)NCC(=O)Nc1cccc(C)c1C)Cc1ccccc1 | 5.6
COc1ccccc1-n1cc(CN2CCN(C3CCCC3)C(CCO)C2)cn1 (stereo not drawn) | -15.3
CC(C)=CCCC(C)CN1CCC(n2nccc2NC(=O)c2ccccc2)CC1 (stereo not drawn) | -69.6
CCN(CC)CCN(C(=O)c1ccccc1OC)c1nc2ccc(F)cc2s1.Cl | -68.3
COc1ccc(C2C(C(=O)N3CCCC3)c3cc(OC)c(OC)cc3C(=O)N2C)cc1OC (stereo not drawn) | 0.414

SMILES | hERG current change (%, negative = inhibition) at 10uM [%]
S=C(Nc1ccccc1Cl)N(CCCN1CCOCC1)Cc1ccco1 | 0.554
FC(F)Oc1ccccc1/C=N/Nc1nc2ccccc2o1 | 33.5
Cc1cc(NC(=O)c2cc(-c3ccccc3Cl)nc3ccccc23)no1 | -0.229
CCN(Cc1ccccc1)S(=O)(=O)c1ccc(C(=O)N(CCCN(C)C)c2nc3c(C)c(C)ccc3s2)cc1.Cl | -3.58
Cc1ccc(-c2nn(-c3cccc(F)c3)cc2CN(Cc2nccn2C)C(C)C)o1 | -21.4
C(=N\N(Cc1ccccc1)c1ccccc1)/c1ccco1 | -11.5
Cc1noc(C)c1COC(=O)[C@@H](NC(=O)c1ccccc1)C(C)C | 11.5
CCOc1ccc2c(c1)C(N(CCN1CCOCC1)C(=O)Nc1ccc(OC)cc1OC)CC(C)(C)O2 (stereo not drawn) | -51.9
Cc1cccc(NC(=S)N2CCN(S(=O)(=O)c3ccc(F)cc3)CC2)c1 | 16.7
Cc1nn(-c2ccccc2)c(N)c1-c1ccccc1 | 5.13
CC(Nc1nc(-c2ccccc2)nc2ccccc12)c1ccccc1 (stereo not drawn) | 3.47
O=C(CN(Cc1ccccc1)C(=O)c1csnn1)NCc1ccccc1 | 8.5
Cc1ccc(OCCCCn2c(CO)nc3ccccc32)cc1 | -14.6
Cc1ccc(C(=O)CSc2nnc(-c3cccnc3)n2N)cc1 | -15.2
Cc1oc2c(c(C)cc3oc(=O)c(CC(=O)N[C@H](C(=O)O)C(C)C)c(C)c32)c1C | 15.2
COc1cc2cc(CCCOC(=O)c3ccc(C#N)cc3)oc(=O)c2cc1OC | -65
CCOC(=O)c1ccc(NC(=S)NCCCN2CCN(C3CCCCC3)CC2)cc1 | -53.7
CCCCCCC(=O)Nc1ccc(C(=O)N2CCCC2)cc1 | 0.864
C[N+](C)(C)CC(=O)Nc1ccc(Cl)cc1C(=O)c1ccccc1.[Br-] | 21.4
Cc1cc(C)cc(N(CC(=O)NC2CCCC2)C(=O)CNC(=O)c2cccs2)c1 | 18
C/C(=N\NC(=O)CNc1cccc2ccccc12)c1ccccc1 | 10.2
Fc1ccc(CSc2nnc3ccc(-c4ccncc4)nn23)cc1 | -70.1
COc1ccc(C2CC(=O)C3=C(C2)Nc2ccccc2N(C(C)=O)C3c2ccco2)cc1 (stereo not drawn) | -35.8

SMILES | hERG current change (%, negative = inhibition) at 10uM [%]
O=C(Cn1cc(C(=O)c2ccccc2F)c2ccccc21)NC1CC1 | -4.44
Cc1cc(C)nc(N/N=C/c2ccc([N+](=O)[O-])o2)n1 | 2.14
Cc1ccccc1CNC(=O)Nc1cccs1 | 3.67
Brc1ccc(CNCc2cccs2)cc1 | -55.1
O=C(NCC(c1ccco1)N1CCc2ccccc2C1)c1cccc([N+](=O)[O-])c1 (stereo not drawn) | -67.2
COC(=O)c1ccc(COC(=O)c2c(C)nn(Cc3ccccc3Cl)c2Cl)o1 | 10.9
CCc1ccc(Nc2n[n+](-c3ccccc3)c(-c3ccc(SC)cc3)s2)cc1.[Cl-] | -2.72
O=C(CN1CCN(c2ccccn2)CC1)Nc1ccccc1 | -9.4
[O-][N+]1=C(c2cccs2)CN(O)C1 | 8.57
COC(=O)c1cc2sc(Cl)cc2n1CC(=O)N1CCCc2ccccc21 | -1.75
Cc1nc2cc(NCc3nc4ccccc4n3Cc3ccccc3)ccc2n1C | -82
CN(C)S(=O)(=O)c1cccc(NC(=O)c2ccc(OC(F)(F)F)cc2)c1 | -27.8
O=C(NCCCN1CCOCC1)C(=O)NCc1ccco1 | -1.68
COc1ccc(CNC(=O)C[C@H]2C(=O)N(c3ccccc3)C[C@@H]2Cc2ccccc2)cc1 | -49.4
Cn1c(C(=O)NCCCN2CCCCC2)cc2sccc21 | -49
O=C(COc1ccc(/C=N/NC(=O)c2ccccc2O)cc1)Nc1ccc([N+](=O)[O-])cc1 | 13.7
CCCCn1nc(C(=O)Nc2cc(C(F)(F)F)ccc2N2CCOCC2)ccc1=O | -83.7
O=C(CCNC(=O)Cn1ccc2ccccc2c1=O)NCCN1CCN(c2ccccc2F)CC1 | 6.8
CC(=O)Nc1ccc(S(=O)(=O)N2CCC(C(=O)NCc3ccco3)CC2)cc1 | 0.324
O=C(C1CCCN(CCCc2ccccc2)C1)N1CCCCC1 (stereo not drawn) | -38.8
CCn1cc(/C=C(\NC(=O)c2cc(OC)c(OC)c(OC)c2)C(=O)NCCN2CCOCC2)c2ccccc21 | 10.8
COc1cccc2c1Oc1ncccc1N(C(=O)CCC(=O)NCc1ccc(F)cc1)C2 | -32.6
C/C(=N\NC(=S)NC1CCCCC1)c1c(F)cccc1F | -35

SMILES | hERG current change (%, negative = inhibition) at 10uM [%]
COc1cc(C(=O)NCC(c2cccnc2)N2CCN(C)CC2)cc(OC)c1OC (stereo not drawn) | 12.9
CCOC(=O)c1c(NC(=O)CSc2nnc(C)s2)sc2c1CCC(C)C2 (stereo not drawn) | 21.5
CCOC(=O)c1ccc(S(=O)(=O)N2CCN(C(=O)c3cc(=O)c4ccccc4o3)CC2)cc1 | -38.2
Cc1ccc2c(CC(=O)OCc3nc(N)nc(Nc4ccccc4C)n3)coc2c1 | 5.79
CC12CCC(=O)N1C(C(=O)NNC(=O)c1ccc(Br)cc1)CS2 (stereo not drawn) | -8.4
CCOC(=O)c1c(C)[nH]c(C(=O)N/N=C/c2cc([N+](=O)[O-])ccc2O)c1C | 33.7
CCOc1ccccc1OCCCC(=O)N(CC)CC(=O)Nc1c(F)cccc1F | -1.78
CC(=O)Nc1ccc(S(=O)(=O)N2CCN(c3cc(C)nc4ncnn34)CC2)cc1 | -27.9
O=C(Cc1ccccc1)N1CCN(C/C=C/c2ccccc2)CC1 | -19.5
CCOC(=O)c1ccc(NC(=O)CCc2nc(-c3cccc(C)c3)no2)cc1 | 7.13
Cc1ccc(NC(=O)CSc2nc3ccccc3c(=O)n2CCCC(=O)NCCCN2CCOCC2)cc1C | -69.1
CCCc1cc(=O)oc2cc(C)cc(OCC(=O)NCCCN3CCOCC3)c12 | -7.61
COc1ccccc1N1CCN(CCCCOc2ccc(F)cc2)CC1.Cl | -72.8
CCN(CCn1cccn1)Cc1cn[nH]c1-c1ccc(-c2ccccc2)cc1 | 9.21
Cc1ccc(CNC(=O)c2oc3ccc(S(=O)(=O)N4CCC5(CC4)OCCO5)cc3c2C)cc1 | -3.35
COc1ccc(-c2csc(NC(=O)c3cc(=O)c4ccccc4o3)n2)cc1OC | 4.58
COC(=O)c1cc(C)sc1NC(=O)CN1CCN(C(=O)C2CCCO2)CC1 (stereo not drawn) | -34.7
CN(C)CCn1c(=O)n(Cc2ccco2)c(=O)c2c3c(sc21)CCCCC3 | -50.4
CCc1ccccc1NC(=O)c1cc(=O)c2ccccc2o1 | -1.16
c1ccc(COCCC2CO2)cc1 (stereo not drawn) | 5.49
CCn1c(=O)[nH]c(=O)c2c(N)c(C(=O)c3cc(F)ccc3F)sc21 | -57.4
